Data as given in PMC12864922, “TDP-43 directly inhibits mRNA accumulation in neurites through modulation of mRNA stability”.
The full ranking holds about 9,900 sequences; the median of “r (bound/input frequency ratio)” is about 0.7, and the highest 2% start at about 6.5. This excerpt belongs to a sample that is enriched for the highest values.

B1: ENSMUSG00000043670.200|Diras1 (ssRNA)
RNA: GGGAGUUCUACAGUCCGACGAUCGCUUCGAUAUCCGCAUGCUAGAGACUUGAGUGGCUCCUGGGCCUGUGUCCCACCCAGAUGAGGGUGACUUAGAAUUCUGUGUUUAUGUGCCUGUGUGUGUGGAUGGGUGUGUGUCUGUCUUGGGAUGGGGUGUUCUUGCACCACUUUGUGUUCUUAGUGAGACCACAGUGUAAGUGGCCGUGUGUGUGUGUGGGGGGGGGCACCUAGACAUUGUGGUGUGUCUGUAUGGCUCUGUGUUUUCAGGGGUGGGUGACACAGGCCUGUCUGAUGAGCACCAGGUCUCUUGCGGUCGCACUAGUGUGGAAUUCUCGGGUGUCAAGG
B2: ENSMUSG00000043670.213|Diras1 (ssRNA)
RNA: GGGAGUUCUACAGUCCGACGAUCGCUUCGAUAUCCGCAUGCUAGUGGAUGGGUGUGUGUCUGUCUUGGGAUGGGGUGUUCUUGCACCACUUUGUGUUCUUAGUGAGACCACAGUGUAAGUGGCCGUGUGUGUGUGUGGGGGGGGGCACCUAGACAUUGUGGUGUGUCUGUAUGGCUCUGUGUUUUCAGGGGUGGGUGACACAGGCCUGUCUGAUGAGCACCAGGUCUGUUCCAGGCUGUGGCAAGCUGGCUCCUGGCUCAGAAGUGACAAAGCUGCAGUACAGAGGCCUCAGUGUGAGGUCAUCUCUUGCGGUCGCACUAGUGUGGAAUUCUCGGGUGUCAAGG
B3: ENSMUSG00000043670.204|Diras1 (ssRNA)
RNA: GGGAGUUCUACAGUCCGACGAUCGCUUCGAUAUCCGCAUGCUAGUGUCCCACCCAGAUGAGGGUGACUUAGAAUUCUGUGUUUAUGUGCCUGUGUGUGUGGAUGGGUGUGUGUCUGUCUUGGGAUGGGGUGUUCUUGCACCACUUUGUGUUCUUAGUGAGACCACAGUGUAAGUGGCCGUGUGUGUGUGUGGGGGGGGGCACCUAGACAUUGUGGUGUGUCUGUAUGGCUCUGUGUUUUCAGGGGUGGGUGACACAGGCCUGUCUGAUGAGCACCAGGUCUGUUCCAGGCUGUGGCAAGCUGGCUCUUGCGGUCGCACUAGUGUGGAAUUCUCGGGUGUCAAGG
B4: ENSMUSG00000043670.201|Diras1 (ssRNA)
RNA: GGGAGUUCUACAGUCCGACGAUCGCUUCGAUAUCCGCAUGCUAUGAGUGGCUCCUGGGCCUGUGUCCCACCCAGAUGAGGGUGACUUAGAAUUCUGUGUUUAUGUGCCUGUGUGUGUGGAUGGGUGUGUGUCUGUCUUGGGAUGGGGUGUUCUUGCACCACUUUGUGUUCUUAGUGAGACCACAGUGUAAGUGGCCGUGUGUGUGUGUGGGGGGGGGCACCUAGACAUUGUGGUGUGUCUGUAUGGCUCUGUGUUUUCAGGGGUGGGUGACACAGGCCUGUCUGAUGAGCACCAGGUCUGUUCCUCUUGCGGUCGCACUAGUGUGGAAUUCUCGGGUGUCAAGG
B5: ENSMUSG00000043670.196|Diras1 (ssRNA)
RNA: GGGAGUUCUACAGUCCGACGAUCGCUUCGAUAUCCGCAUGCUAUGUGGUAUCUGCGAGACUGUCCAGGAGACUUGAGUGGCUCCUGGGCCUGUGUCCCACCCAGAUGAGGGUGACUUAGAAUUCUGUGUUUAUGUGCCUGUGUGUGUGGAUGGGUGUGUGUCUGUCUUGGGAUGGGGUGUUCUUGCACCACUUUGUGUUCUUAGUGAGACCACAGUGUAAGUGGCCGUGUGUGUGUGUGGGGGGGGGCACCUAGACAUUGUGGUGUGUCUGUAUGGCUCUGUGUUUUCAGGGGUGGGUGACACCUCUUGCGGUCGCACUAGUGUGGAAUUCUCGGGUGUCAAGG
B6: ENSMUSG00000043670.216|Diras1 (ssRNA)
RNA: GGGAGUUCUACAGUCCGACGAUCGCUUCGAUAUCCGCAUGCUAGUCUUGGGAUGGGGUGUUCUUGCACCACUUUGUGUUCUUAGUGAGACCACAGUGUAAGUGGCCGUGUGUGUGUGUGGGGGGGGGCACCUAGACAUUGUGGUGUGUCUGUAUGGCUCUGUGUUUUCAGGGGUGGGUGACACAGGCCUGUCUGAUGAGCACCAGGUCUGUUCCAGGCUGUGGCAAGCUGGCUCCUGGCUCAGAAGUGACAAAGCUGCAGUACAGAGGCCUCAGUGUGAGGUCAUCACCUCACAGUGGCUACACUCUUGCGGUCGCACUAGUGUGGAAUUCUCGGGUGUCAAGG
B7: ENSMUSG00000043670.197|Diras1 (ssRNA)
RNA: GGGAGUUCUACAGUCCGACGAUCGCUUCGAUAUCCGCAUGCUAAUCUGCGAGACUGUCCAGGAGACUUGAGUGGCUCCUGGGCCUGUGUCCCACCCAGAUGAGGGUGACUUAGAAUUCUGUGUUUAUGUGCCUGUGUGUGUGGAUGGGUGUGUGUCUGUCUUGGGAUGGGGUGUUCUUGCACCACUUUGUGUUCUUAGUGAGACCACAGUGUAAGUGGCCGUGUGUGUGUGUGGGGGGGGGCACCUAGACAUUGUGGUGUGUCUGUAUGGCUCUGUGUUUUCAGGGGUGGGUGACACAGGCCUCUCUUGCGGUCGCACUAGUGUGGAAUUCUCGGGUGUCAAGG
B8: ENSMUSG00000043670.199|Diras1 (ssRNA)
RNA: GGGAGUUCUACAGUCCGACGAUCGCUUCGAUAUCCGCAUGCUAGUCCAGGAGACUUGAGUGGCUCCUGGGCCUGUGUCCCACCCAGAUGAGGGUGACUUAGAAUUCUGUGUUUAUGUGCCUGUGUGUGUGGAUGGGUGUGUGUCUGUCUUGGGAUGGGGUGUUCUUGCACCACUUUGUGUUCUUAGUGAGACCACAGUGUAAGUGGCCGUGUGUGUGUGUGGGGGGGGGCACCUAGACAUUGUGGUGUGUCUGUAUGGCUCUGUGUUUUCAGGGGUGGGUGACACAGGCCUGUCUGAUGAGCACUCUUGCGGUCGCACUAGUGUGGAAUUCUCGGGUGUCAAGG
B9: ENSMUSG00000043670.195|Diras1 (ssRNA)
RNA: GGGAGUUCUACAGUCCGACGAUCGCUUCGAUAUCCGCAUGCUAAGCCCCUGUGGUAUCUGCGAGACUGUCCAGGAGACUUGAGUGGCUCCUGGGCCUGUGUCCCACCCAGAUGAGGGUGACUUAGAAUUCUGUGUUUAUGUGCCUGUGUGUGUGGAUGGGUGUGUGUCUGUCUUGGGAUGGGGUGUUCUUGCACCACUUUGUGUUCUUAGUGAGACCACAGUGUAAGUGGCCGUGUGUGUGUGUGGGGGGGGGCACCUAGACAUUGUGGUGUGUCUGUAUGGCUCUGUGUUUUCAGGGGUGGGCUCUUGCGGUCGCACUAGUGUGGAAUUCUCGGGUGUCAAGG

Each binder was assayed against TDP-43 (Homo sapiens, UniProt Q13148 1-414) (assay: RNA Bind-n-Seq with designed 260-mer pool; 25 mM Tris-HCl, 150 mM KCl, 3 mM MgCl2, BSA (printed 500 mg/mL), 20 units/mL SUPERase IN; pH not stated; 500 nM RNA pool, 1 h, 4 C; TDP-43 5, 50, 500 nM; high values mean tight binding). Conditions: protein: recombinant; tags: SBP (GST cleaved off with PreScission; pGEX-GST-SBP).
Summary of the method: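 Binding (R) is the ratio of each oligo's mapped-read-normalized abundance in the bound fraction to its abundance in the input. To obtain it, SBP-tagged recombinant TDP-43 (5, 50 or 500 nM) on streptavidin beads was incubated with 500 nM of an in vitro-transcribed 260-nt 3′ UTR oligo pool for 1 h at 4 °C in 25 mM Tris-HCl, 150 mM KCl, 3 mM MgCl2, BSA and SUPERase IN. The RNA retained after washing was released with biotin, then reverse transcribed, amplified by PCR and sequenced.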

Chain of TDP-43 (Q13148 whole entry): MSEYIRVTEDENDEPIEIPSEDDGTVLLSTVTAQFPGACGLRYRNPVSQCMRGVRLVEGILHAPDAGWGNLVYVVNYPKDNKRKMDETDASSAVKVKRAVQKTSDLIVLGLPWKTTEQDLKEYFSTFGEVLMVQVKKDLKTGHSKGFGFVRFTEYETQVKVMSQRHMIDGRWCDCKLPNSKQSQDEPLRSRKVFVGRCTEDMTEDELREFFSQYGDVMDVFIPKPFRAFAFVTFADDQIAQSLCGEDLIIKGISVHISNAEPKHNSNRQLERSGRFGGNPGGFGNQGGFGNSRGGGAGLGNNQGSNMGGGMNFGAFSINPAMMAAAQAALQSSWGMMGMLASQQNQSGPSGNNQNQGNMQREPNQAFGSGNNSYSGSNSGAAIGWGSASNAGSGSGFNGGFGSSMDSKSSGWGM

First: B1
Second: B2
The binding signal of the first is higher: 11.3 R (bound/input frequency ratio) for the first, 6.42 R (bound/input frequency ratio) for the second.

Going from B3 to B4, the binding signal falls from 6.58 R (bound/input frequency ratio) to 4.7 R (bound/input frequency ratio).

First: B5
Second: B6
The binding signal of the first is higher: 6.21 R (bound/input frequency ratio) for the first, 3.28 R (bound/input frequency ratio) for the second.

First: B7
Second: B8
The binding signal of the first is higher: 7.91 R (bound/input frequency ratio) for the first, 5.44 R (bound/input frequency ratio) for the second.

For B9, the binding signal was 5.71 R (bound/input frequency ratio).
